# From ChEMBL document CHEMBL2218924, “A broad activity screen in support of a chemogenomic map for kinase signalling research and drug discovery” (Biochem J, 2013)
# What was measured:
# [1] = target: T1, Serine/threonine-protein kinase Sgk3 (Homo sapiens) (UniProt Q96BR1); settings: at 10 µM
# T1 sequence (whole entry): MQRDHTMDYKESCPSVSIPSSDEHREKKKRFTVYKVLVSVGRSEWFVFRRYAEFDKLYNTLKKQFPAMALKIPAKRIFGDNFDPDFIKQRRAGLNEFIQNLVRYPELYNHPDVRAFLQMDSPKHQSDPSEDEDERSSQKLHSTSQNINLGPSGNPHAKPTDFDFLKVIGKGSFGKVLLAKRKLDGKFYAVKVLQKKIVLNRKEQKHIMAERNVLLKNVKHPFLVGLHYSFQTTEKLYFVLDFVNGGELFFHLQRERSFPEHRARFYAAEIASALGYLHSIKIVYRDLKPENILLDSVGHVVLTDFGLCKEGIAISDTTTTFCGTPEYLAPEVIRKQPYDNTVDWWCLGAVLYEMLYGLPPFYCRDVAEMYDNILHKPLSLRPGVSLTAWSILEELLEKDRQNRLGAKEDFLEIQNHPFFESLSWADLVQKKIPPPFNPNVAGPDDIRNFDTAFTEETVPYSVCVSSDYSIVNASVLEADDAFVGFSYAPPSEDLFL
# [2] = target: Serine/threonine-protein kinase SIK1 (Homo sapiens) (UniProt P57059); settings: at 1 µM
# Serine/threonine-protein kinase SIK1 (Homo sapiens), sequence (P57059 whole entry): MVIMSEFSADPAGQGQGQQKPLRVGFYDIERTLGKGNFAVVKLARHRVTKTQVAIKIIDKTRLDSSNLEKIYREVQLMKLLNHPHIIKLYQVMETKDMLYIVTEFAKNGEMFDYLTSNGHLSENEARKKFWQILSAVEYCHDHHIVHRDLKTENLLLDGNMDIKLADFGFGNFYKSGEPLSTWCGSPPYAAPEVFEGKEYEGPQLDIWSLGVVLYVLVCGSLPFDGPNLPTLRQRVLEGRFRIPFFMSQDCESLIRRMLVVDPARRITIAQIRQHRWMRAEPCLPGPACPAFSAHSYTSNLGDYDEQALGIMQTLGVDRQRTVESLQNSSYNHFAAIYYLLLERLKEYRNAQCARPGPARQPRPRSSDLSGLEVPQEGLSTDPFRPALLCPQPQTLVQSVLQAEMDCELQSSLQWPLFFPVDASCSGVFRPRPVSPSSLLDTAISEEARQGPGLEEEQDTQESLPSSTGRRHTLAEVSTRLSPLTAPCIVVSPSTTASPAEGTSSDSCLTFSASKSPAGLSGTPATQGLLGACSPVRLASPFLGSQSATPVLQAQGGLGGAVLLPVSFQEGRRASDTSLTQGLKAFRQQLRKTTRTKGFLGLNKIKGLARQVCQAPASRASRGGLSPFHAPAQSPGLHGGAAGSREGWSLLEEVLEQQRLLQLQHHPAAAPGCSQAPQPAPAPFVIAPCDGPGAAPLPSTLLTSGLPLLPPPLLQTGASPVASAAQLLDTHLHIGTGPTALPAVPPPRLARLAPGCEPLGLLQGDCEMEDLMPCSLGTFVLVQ
# [3] = target: Serine/threonine-protein kinase SIK1 (Homo sapiens) (UniProt P57059); settings: at 10 µM
# [4] = target: SRSF protein kinase 1 (Homo sapiens) (UniProt Q96SB4); settings: at 1 µM
# SRSF protein kinase 1 (Homo sapiens), sequence (Q96SB4 whole entry): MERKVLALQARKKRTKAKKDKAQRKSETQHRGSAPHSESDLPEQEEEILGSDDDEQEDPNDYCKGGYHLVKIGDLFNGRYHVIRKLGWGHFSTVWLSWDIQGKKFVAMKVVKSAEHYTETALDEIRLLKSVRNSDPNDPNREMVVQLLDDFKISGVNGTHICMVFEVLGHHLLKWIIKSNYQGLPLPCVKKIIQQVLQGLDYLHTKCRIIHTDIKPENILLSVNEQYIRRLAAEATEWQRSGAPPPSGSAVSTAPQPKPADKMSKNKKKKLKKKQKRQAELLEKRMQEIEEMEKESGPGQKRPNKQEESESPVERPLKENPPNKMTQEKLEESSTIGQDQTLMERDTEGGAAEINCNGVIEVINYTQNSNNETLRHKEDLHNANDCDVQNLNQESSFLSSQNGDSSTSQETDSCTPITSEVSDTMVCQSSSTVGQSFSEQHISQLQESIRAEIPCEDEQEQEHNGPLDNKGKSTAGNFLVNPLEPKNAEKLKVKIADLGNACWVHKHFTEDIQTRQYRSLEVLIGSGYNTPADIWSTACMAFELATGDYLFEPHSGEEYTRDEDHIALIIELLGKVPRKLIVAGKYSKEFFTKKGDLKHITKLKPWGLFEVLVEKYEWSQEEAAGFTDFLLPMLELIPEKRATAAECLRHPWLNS
# [5] = target: SRSF protein kinase 1 (Homo sapiens) (UniProt Q96SB4); settings: at 10 µM
# [6] = target: SRSF protein kinase 2 (Homo sapiens) (UniProt P78362); settings: at 1 µM
# SRSF protein kinase 2 (Homo sapiens), sequence (P78362 whole entry, looked up): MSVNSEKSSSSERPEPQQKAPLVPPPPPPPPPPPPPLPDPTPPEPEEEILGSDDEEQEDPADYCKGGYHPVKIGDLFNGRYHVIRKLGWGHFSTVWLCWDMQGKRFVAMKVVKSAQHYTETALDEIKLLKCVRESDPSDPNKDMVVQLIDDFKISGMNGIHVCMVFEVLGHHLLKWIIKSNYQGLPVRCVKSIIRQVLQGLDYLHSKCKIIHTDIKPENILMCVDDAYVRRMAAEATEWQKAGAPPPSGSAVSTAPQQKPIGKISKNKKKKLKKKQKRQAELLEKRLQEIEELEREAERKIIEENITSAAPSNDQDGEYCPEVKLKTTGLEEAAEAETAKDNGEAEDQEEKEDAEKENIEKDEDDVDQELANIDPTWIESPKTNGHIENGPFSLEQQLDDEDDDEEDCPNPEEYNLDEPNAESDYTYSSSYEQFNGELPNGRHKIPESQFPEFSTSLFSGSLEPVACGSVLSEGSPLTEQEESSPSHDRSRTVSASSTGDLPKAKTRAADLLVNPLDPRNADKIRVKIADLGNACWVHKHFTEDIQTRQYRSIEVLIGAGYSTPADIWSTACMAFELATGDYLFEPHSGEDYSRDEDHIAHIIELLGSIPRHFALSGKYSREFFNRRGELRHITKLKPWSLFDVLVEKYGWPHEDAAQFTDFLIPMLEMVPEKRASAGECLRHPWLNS
# [7] = target: SRSF protein kinase 2 (Homo sapiens) (UniProt P78362); settings: at 10 µM
# [8] = target: T1, Serine/threonine-protein kinase Sgk3 (Homo sapiens); settings: at 1 µM
compound,measurement,setting,value
CC(C)[C@H](CO)Nc1nc(Nc2cccc(Cl)c2)c2ncn(C(C)C)c2n1,residual activity,[1],97%
same,residual activity,[2],85%
same,residual activity,[3],16%
same,residual activity,[4],52%
same,residual activity,[5],-1%
same,residual activity,[6],32%
same,residual activity,[7],2%
O=C1NC(=O)c2c1c1c3ccccc3[nH]c1n1cncc21,residual activity,[8],87%
Cc1cc(Nc2nc(-c3ccccc3)nc3ccccc23)n[nH]1,residual activity,[8],107%
CCN(CC)CCCCN1c2ccccc2Oc2ccc(Cl)cc21,residual activity,[8],107%
O=C1c2ccccc2-c2nc3nnnn3nc21,residual activity,[4],107%
same,residual activity,[5],111%
same,residual activity,[7],101%
O=C(c1cc2cc(O)ccc2[nH]1)c1cc2cc(O)ccc2[nH]1,residual activity,[8],81%
Nc1ncnc2c1cnn2-c1ccccc1,residual activity,[8],94%
Cn1sc(=O)n(Cc2ccccc2)c1=O,residual activity,[8],99%
Oc1n[nH]c2nnc(-c3c(-c4ccccc4)nn4ccccc34)cc12,residual activity,[8],92%
COc1ccc(CNc2nc(N(CCO)CCO)nc3c2ncn3C(C)C)cc1,residual activity,[8],114%
Cc1nc(-c2ccccc2)c(-c2ccncc2)o1,residual activity,[8],108%
Cc1ccc(S(=O)(=O)/C=C/C#N)cc1,residual activity,[8],103%
N/C(=N\[N+](=O)[O-])N/N=C\c1ccc(-c2cccc([N+](=O)[O-])c2)o1,residual activity,[8],127%
same,residual activity,[1],81%
same,residual activity,[6],99%
same,residual activity,[7],88%
O=Nc1c(-c2c(O)[nH]c3ccccc23)[nH]c2ccccc12,residual activity,[8],89%
O=C(Nc1nc2ccccc2n1CCN1CCOCC1)c1cccc([N+](=O)[O-])c1,residual activity,[8],108%
Cn1cnc2cc3c(Nc4cccc(Br)c4)ncnc3cc21,residual activity,[8],107%
CCc1nc(-c2ccc(OC)cc2)[nH]c1-c1ccncc1,residual activity,[8],115%
same,residual activity,[1],79%
same,residual activity,[2],139%
same,residual activity,[6],102%
same,residual activity,[7],74%
